Rows were chosen to be rich in hits. Some 4.9% of all compounds tested hit in one or more screens of this group.
Mdm2-MdmX inh – human Mdm2/MdmX binding inhibition | 3% of 330,000 active | SaOS-2 split-luciferase Mdm2/MdmX complementation, luminescence | O15151+Q00987 | inhibition, % at 8 µM;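 active = inhibition of at least 50% at 8 µM in the primary screen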
PP1 counter – blocks human PP1-alpha phosphatase, a PP5 counter-screen. AID 2235. purified PP1alpha, OMFP fluorescence. 0.9% of 320,000 active. inhibition, % at 6.7 µM. P62136;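 active = inhibition above the mean inhibition of all tested compounds plus 3 SD, computed separately for each screening campaign, cut at about 15% in these data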
Target sequence (P62136 whole entry, looked up): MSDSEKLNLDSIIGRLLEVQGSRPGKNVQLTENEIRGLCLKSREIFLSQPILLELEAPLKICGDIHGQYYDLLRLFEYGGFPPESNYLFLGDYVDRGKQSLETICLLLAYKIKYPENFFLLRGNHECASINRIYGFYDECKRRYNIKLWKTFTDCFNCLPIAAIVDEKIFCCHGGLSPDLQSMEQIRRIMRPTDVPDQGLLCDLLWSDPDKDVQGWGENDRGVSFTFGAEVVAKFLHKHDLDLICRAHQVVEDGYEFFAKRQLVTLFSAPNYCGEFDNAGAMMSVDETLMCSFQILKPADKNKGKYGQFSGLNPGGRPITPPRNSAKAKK
Calb FLC – affects C. albicans growth with fluconazole | 0.57% of 300,000 active | growth inhibition, % (no concentration beside the values) | C. albicans CaCi-2 (fluconazole-resistant clinical isolate) + fluconazole, Alamar Blue growth, 48 h | AID 1979;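 active = growth inhibition above about 58% in most replicates, limit read from the data, passing the limit was not always enough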;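 note: all wells also contain fluconazole at 8 µg/ml as a sub-toxic cotreatment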
CSC inhib – cancer stem cell inhibition; 1.1% of 300,000 active; AID 2717; cancer stem cell-like cells viability, luminescence; inhibition, % at 7.5 µM; in the data active = inhibition above about 75%; tested in HMLE shEcad cells
Beta apoptosis – blocks beta cell apoptosis | 0.8% of 300,000 active | protection from apoptosis, % (no concentration beside the values) | INS-1E cytokine-induced death, ATP luminescence, 48 h; percent of positive-control rescue, neutral wells zero;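 active = Every replicate reaches about 75%, or at least half do and their mean reaches it too, limit read from the data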;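 note: higher means more ATP so stronger rescue from cytokine killing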
PP5 primary – inhibitors of human protein phosphatase 5 (PP5). inhibition, % at 6.7 µM. P53041. purified PP5c, OMFP substrate fluorescence. AID 1987. 0.18% of 320,000 active;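 active = inhibition above the campaign's mean inhibition across all tested compounds plus 3 SD, cut at about 9.5% in these data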
Mdm2 MdmX conf – confirmation of human Mdm2/MdmX interaction inhibitors. Mdm2-MdmX binding, luminescent assay. inhibition, % at 8 µM. AID 489028. 55% of 10,000 active. shares compounds with Mdm2-MdmX inh; in the data active = inhibition above about 40%
FLuc counter – inhibits full-length luciferase, flagging false Mdm2/MdmX hits. shares compounds with Mdm2-MdmX inh. SaOS-2 full-length luciferase counterscreen, luminescence. inhibition, % at 8 µM. 77% of 6,200 active. AID 504607;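 active = mean inhibition at 8 µM reaching about 37%, which flags the compound as non-specific, limit read from the data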;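 note: p53-null SaOS-2 cells with luciferase driven by a doxycycline-inducible promoter; compound on cells about two nights before reading with doxycycline added after day one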
Of the large screens only hits and unclear results are named; the others gave an inactive call (follow-up assays come after a bar, where shown).

Cc1ccc(S(=O)(=O)Nc2ccc(-n3c(C)nc4ccccc4c3=O)cc2)cc1	none (no result: Beta apoptosis)
Cc1cccc(NC(=O)c2cc(-c3ccc(C)s3)nc3ccccc23)n1	Mdm2-MdmX inh 73 | Mdm2 MdmX conf 59 | FLuc counter 83
COc1ccc(-c2noc(CNC(=O)c3ccoc3C)n2)cc1OC	none
Cc1ccc(NC(=O)CSc2nc3ccccc3c3nc4ccccc4n23)cc1	Mdm2-MdmX inh 81 | Mdm2 MdmX conf 58 | FLuc counter 70
CCOc1ccc(CCNC(=O)C2CCCN(S(=O)(=O)N3CC(C)CC(C)C3)C2)cc1OCC (stereo not drawn)	none
CSc1cc(-c2ccc(Cl)cc2)n(Cc2ccccc2)c(=O)c1C#N	Mdm2-MdmX inh 98.0 | Mdm2 MdmX conf inactive
Cc1ccccc1-c1nc(CN2CCC(C(=O)NCCCN3CCCC(C)C3)CC2)c(C)o1 (stereo not drawn)	Mdm2-MdmX inh 96 | Mdm2 MdmX conf 70 | FLuc counter 43
O=C(COc1ccc2c(c1)OCO2)Nc1ccc2c(c1)oc1ccccc12	Mdm2-MdmX inh 50 | Mdm2 MdmX conf inactive
CC(=O)N1CCc2c(sc(NC(=O)Cc3ccc(C)cc3C)c2C#N)C1	none
CC(OC(=O)c1ccc2ncsc2c1)C(=O)N(C)C1CCCCC1 (stereo not drawn)	none (no result: Calb FLC)
COc1cccc(C2C3=C(N=c4s/c(=C\c5cccc(O)c5)c(=O)n42)c2ccccc2CC3)c1OC (stereo not drawn)	Mdm2-MdmX inh 68, CSC inhib 91 | Mdm2 MdmX conf inactive
COc1ccc(CN2C(=O)c3ccccc3C2=O)cc1C(=O)Nc1ccccc1N1CCOCC1	none
c1ccc2c(c1)CCN(c1ncnc3nc[nH]c13)C2	none
COc1ccccc1C(CNC(=O)CSc1ccc2ccccc2c1)N(C)C (stereo not drawn)	none
O=c1[nH]c(NCc2ccccc2)nc2c1CCC2	none
CCc1cccc(NC(=O)c2cc(S(=O)(=O)N(C)C)ccc2N2CCCC2)c1	Mdm2-MdmX inh 52 | Mdm2 MdmX conf 50 | FLuc counter 51
CCOc1cc(CNCCc2ccc(S(N)(=O)=O)cc2)ccc1OCc1ccc(Cl)cc1	Mdm2-MdmX inh 100, Beta apoptosis 105 | Mdm2 MdmX conf 68 | FLuc counter 65
COC(=O)c1cc(OC)c(OC)cc1NC(=S)N1CCN(c2ccccn2)CC1	none
CCCCCN(C(=O)CCC(=O)OCc1cc(C)ccc1C)c1c(N)n(CCCC)c(=O)[nH]c1=O	none
CC(=O)c1ccc(NC(=O)CSc2nc(C3CC3)nc3ccccc23)cc1	Mdm2-MdmX inh 64 | Mdm2 MdmX conf inactive
CCc1nn(CC(=O)NC(C)CCc2ccccc2)c(=O)c2cc3cc(F)ccc3n12 (stereo not drawn)	Mdm2-MdmX inh 55 | Mdm2 MdmX conf inactive
Cc1sc2ncnc(N3CCC(C(=O)N(C)CC(=O)Nc4ccccc4Cl)CC3)c2c1C	none
COc1ccc(-c2nc(N)nc(C)c2Oc2ccccc2Br)c(O)c1	Mdm2-MdmX inh 66.9, CSC inhib 82.6 (no result: Calb FLC) | Mdm2 MdmX conf 65.2 | FLuc counter 52.7
Cc1cc(Br)cc(/C=N/NC(=O)c2ccc3c(c2)OCO3)c1O	Mdm2-MdmX inh 67.9, CSC inhib 84.2, Beta apoptosis 88.4 | Mdm2 MdmX conf 67.5 | FLuc counter inactive
Cc1ccc(O)c(C(=O)c2cnn(C(=O)c3cccc(S(=O)(=O)N(C)C)c3)c2)c1	none (no result: PP1 counter, Calb FLC, CSC inhib, Beta apoptosis, PP5 primary)
CC(C)(C)C(=O)NC1(C(F)(F)F)NC(=O)N(c2ccc(F)cc2)C1=O (stereo not drawn)	none
Brc1ccc2ncnc(NCc3ccccc3)c2c1	Mdm2-MdmX inh 84.4 | Mdm2 MdmX conf 81.2 | FLuc counter 52.5
O=S(=O)(Nc1nc2ccccc2s1)c1cnc(Cl)c(Br)c1	none
Cc1ccnc2c1ccc1c(C)ccnc12	Mdm2-MdmX inh 84, CSC inhib 111, Beta apoptosis 102 (no result: Calb FLC) | Mdm2 MdmX conf 85 | FLuc counter inactive
COc1ccccc1NS(=O)(=O)c1cc(NC(=O)c2sc3cc(Cl)ccc3c2Cl)ccc1C	Mdm2-MdmX inh 53 | Mdm2 MdmX conf inactive | FLuc counter 104
COC(=O)c1ccc(C(=O)NC2CCCc3c2cnn3-c2cc(F)cc(F)c2)nc1 (stereo not drawn)	Mdm2-MdmX inh 58 | Mdm2 MdmX conf 50 | FLuc counter 57
Cc1cc(C)c2c3c(sc2n1)C(c1cccc(F)c1)C(C#N)=C(N)O3 (stereo not drawn)	Mdm2-MdmX inh 79 | Mdm2 MdmX conf inactive

High-throughput results as filed in PubChem BioAssay.
